Screening data from PubChem.
Only some compounds are listed: those with a hit (about 7.7% of all), similar ones and a draw of the others.
FMDV inh – antivirals against foot and mouth disease virus | FMDV antiviral cell-based qHTS | Potency, µM (titrated, usually from 57.9 µM), inactives show at the highest dose activity change, negative = inhibition, usual class: inhibitors | hit rate 1.2% among 410,000; calls by dose curve; tested in HEK293T cells; further: read-out not given here; potency means the concentration at half of the fitted maximal effect; nearly all actives have a fitted effect of over 45% in size
HCMV antiviral – inhibitors of human cytomegalovirus; AID 1259415; activity change, negative = inhibition, % at 57.5 µM; hit rate 4.5% among 410,000; HFF cells, HCMV-luciferase reporter, 72 h; active compounds read low; in the data active means activity change below about -60%; inconclusive means no clear call, values can overlap the other calls; inactive means above about -39%
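HFF cells seeded 16 h at 37C, treated with compounds, infected with luciferase-reporter HCMV at MOI 1 PFU/cell; luciferase read at 72 h post infection, normalized to buffer-only and Salinomycin controls.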
RE007 growth inh – less growth of the S. pombe RE007 Vpr strain. S. pombe RE007 Vpr strain, BacTiter-Glo ATP luminescence, 24 h. Potency, µM (series often up to 92.2 µM), for the others: at the highest dose activity change, negative = less growth, hits mostly inhibitors. hit rate 0.21% among 360,000. AID 651644; active means well fitted falling curve with a large enough effect; inconclusive means small, poorly fitted or top-dose-only effect; inactive means no such curve, though single readings can be large or run the other way; further: potency means the concentration at half of the fitted maximal effect; nearly all actives have a fitted effect of over 50% in size
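Fission yeast RE007 carrying one integrated HIV-1 vpr copy, seeded at OD 0.01 in PMG+AL medium with 23 nL pinned compound. Grown 24 h at 30 degrees; viability read by BacTiter-Glo luminescence after 5 min.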
Tb PYK inh – inhibitors of Trypanosoma brucei pyruvate kinase | TbPYK enzyme, Kinase-Glo Plus ATP luminescence, 45 min | Potency, µM (top dose mostly 76.8 µM), without a hit: at the highest dose activity, negative = inhibition, hits mostly inhibitors | hit rate 0.12% among 410,000; further: potency means the concentration at half of the fitted maximal effect; nearly all actives have a fitted effect of over 50% in size
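TbPYK + substrate in 50 mM TEA pH 7.2, 100 mM KCl, 10 mM MgCl2, 0.05% BSA, 0.01% Tween-20; cpd pinned; ADP 130 uM final; 45 min RT; Kinase-Glo Plus 10 min; luminescence endpoint.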
Giardia FBPA inh – blocks Giardia fructose-bisphosphate aldolase activity | A8B2U2 | hit rate 0.71% among 290,000 | purified Giardia FBPA | Potency, µM (top dose mostly 59.6 µM), without a hit: at the highest dose activity, negative = inhibition, usual class: inhibitors; further: potency means the concentration at half of the fitted maximal effect; nearly all actives have a fitted effect of over 55% in size
Target sequence (A8B2U2 whole entry, looked up): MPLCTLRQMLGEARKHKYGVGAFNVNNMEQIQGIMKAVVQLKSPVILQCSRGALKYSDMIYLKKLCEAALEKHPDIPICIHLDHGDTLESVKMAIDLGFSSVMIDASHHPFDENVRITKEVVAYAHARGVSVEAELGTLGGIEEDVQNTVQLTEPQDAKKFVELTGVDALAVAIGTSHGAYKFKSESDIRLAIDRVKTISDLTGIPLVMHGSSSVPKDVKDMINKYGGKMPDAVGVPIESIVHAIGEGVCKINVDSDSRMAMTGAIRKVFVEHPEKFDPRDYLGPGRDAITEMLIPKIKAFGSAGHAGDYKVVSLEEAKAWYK
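Giardia FBPA (40 nM reagent) was preincubated 10 min at RT with compound (up to 57.5 uM final), then substrate plus GAPDH/TPI/NAD/arsenate coupling system with diaphorase/resazurin was added; resorufin fluorescence (525/598 nm) was read after 20 min.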
Sm TGR inh – S. mansoni TGR enzyme inhibition. Q962Y6. purified TGR, DTNB reduction, TNB absorbance 405 nm. Potency, µM (doses to about 114 µM), without a hit: top-dose activity change, negative = inhibition, most hits filed as inhibitors. hit rate 3% among 360,000. AID 485364; further: potency means the concentration at half of the fitted maximal effect; nearly all actives have a fitted effect of over 60% in size
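TGR 20 nM + NADPH 100 uM (dispensed conc.), cpd preinc 15 min RT; start with NADPH (500 uM addition) then DTNB (15 mM addition). Kinetic TNB absorbance, 405 nm filter. Four-parameter Hill fit across titration.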
The depositor's hits bear a star; ? = inconclusive; . = no result shown; + = active, no number; [ ] = dose if it differs, or a comment. Unless noted, the call rests on the fitted dose curve; in most records, active means well fitted curve in the direction sought with a large enough effect; inconclusive means small, poorly fitted or top-dose-only effect, or another doubt; inactive means no such curve, though single readings can be large; an effect the other way counts as inactive or inconclusive. On the % scale 0 is the no-effect control and ±100 the full control effect.

SMILES	FMDV inh	HCMV antiviral	RE007 growth inh	Tb PYK inh	Giardia FBPA inh	Sm TGR inh
CC(=O)N1c2ccc(S(=O)(=O)N3CCCC3)cc2CC1C(=O)Nc1cc(C)cc(C)c1 (stereo not given)	-14.7%	-24.8	3.0%	1.7%	-6.6%	3.0%
Cc1cccc(N(C)C(=S)Oc2ccc3ccccc3c2)c1	-23.0%	-60.6*	19.1%	1.1%	-22.9%	9.4%
O=C1c2ccccc2C(=Cc2cccnc2)c2ccccc21	12.5%	-27.0	-3.7%	5.0%	.	.
O=C(CSc1c2c(nc3ccc(Cl)cc13)CCCC2)NCc1ccccc1Cl	-3.0%	-24.4	.	4.0%	.	-16.9%
c1ccc(OCCSc2nnc3sc4ccccc4n23)cc1	.	?	-4.7%	-9.0%	17.7µM*	10.6%
CCSc1nnc(NC(=O)c2cnccn2)s1	.	.	-19.9%	-3.4%	0.6%	0.0%
CC(=O)N/C(=C\c1ccccc1)C(=O)OCc1ccccc1	-4.1%	89.2	-3.0%	-2.7%	-9.6%	15.3%
O=c1c(C(c2ccc(O)cc2)c2c(O)nc3n(c2=O)CCS3)c(O)nc2n1CCS2	9.6%	-11.8	-0.9%	?	-12.5%	10µM*
O=S(=O)(c1ccc(F)cc1)N1CCC(n2c(C(F)(F)F)nc3cccnc32)CC1	4.0%	-11.6	.	14.1%	.	1.1%
Cc1ccccc1-n1c(O)c(/C=N/NC(=O)c2ccccc2O)c(=O)[nH]c1=S	-0.3%	-11.9	2.1%	-19.8%	21.8%	-20.7%
Nc1sc2c(c1C(=O)NC1CCS(=O)(=O)C1)CCCC2 (stereo not given)	-3.0%	15.4	0.3%	?	?	22.4µM*
CC1CCCCN1C(=O)c1ccc(C(=O)Nc2ccc(F)cc2)cc1 (stereo not given)	-14.5%	?	-18.8%	-1.1%	.	-11.6%
O=c1c(O)c(-c2cc(O)c(O)c(O)c2)oc2cc(O)cc(O)c12	-18.9%	?	14.4%	?	?	3.55µM*
O=S1(=O)CCSC[C@@H](CN2CCN(c3ccccc3)CC2)N1	.	8.2	.	.	.	.
CCCNC(=O)c1cn(CC)c2cc(N3CCN(C(=O)c4ccco4)CC3)c(F)cc2c1=O	0.0%	-36.1	2.4%	1.8%	.	0.0%
NC(=O)Cc1nc(-c2ccc(F)cc2)cs1	3.4%	-0.1	-4.3%	-10.4%	0.5%	4.7%
CC(C)c1ccc(CN(C(=O)C2COc3ccccc3O2)C2CCS(=O)(=O)C2)cc1 (stereo not given)	-25.6%	-93.7*	15.7%	0.5%	-3.3%	0.7%
COc1cccc(C2C(=O)N(C3CCCCC3)CC(=O)N2Cc2ccc(Cl)cc2)c1 (stereo not given)	1.4%	-68.2*	.	6.8%	.	9.9%
COC(OC)c1ccnc(-c2ccc(OC(C)=O)cc2)n1	11.2%	-82.9*	13.3%	-4.6%	0.0%	-0.2%
CC(NC(=O)CCCn1c(=O)c2cccn2c2cccnc21)c1ccccc1 (stereo not given)	2.0%	-65.0*	.	3.2%	.	5.5%
CC1(C(=O)N/N=C/c2ccc([N+](=O)[O-])o2)CC1(Br)Br (stereo not given)	-20.5%	-60.3*	-13.4%	6.5%	-3.2%	?
COc1cccc(-c2nc(CS(=O)(=O)CC(=O)NCc3ccc(C)cc3)c(C)o2)c1	-28.9%	-12.5	.	-2.6%	.	-20.9%
Cc1ccc(SC2=C(Sc3ccc(C)cc3)C(=O)c3ccccc3C2=O)cc1	25.1µM*	8.7	-12.8%	?	?	?
CSc1cccc(NC(=O)CN2CCN(Cc3ccccc3C)S2(=O)=O)c1	-1.2%	?	.	2.4%[15.4 µM]	.	2.6%
Cc1ccc(Nc2cc(C)nc(-n3nc(C)cc3C)n2)cc1	9.0%	-91.8*	.	5.9%	.	-1.6%
SMILES	FMDV inh	HCMV antiviral	RE007 growth inh	Tb PYK inh	Giardia FBPA inh	Sm TGR inh
O=C1c2ccccc2/C(=C\c2ccc3[nH]ccc3c2)N1c1ccccc1	24.3%	-66.5*	-25.8%	-0.5%	.	.
O=C1NCCCC2c3c(cc(Br)c(O)c3Br)OC12N1CCOCC1 (stereo not given)	22.5%	-14.2	-26.8%	-4.5%	-4.8%	39.8µM*
O=C(CCn1cnc2onc(-c3ccc(F)cc3)c2c1=O)Nc1ccc(F)c(Cl)c1	-29.6%	-67.3*	.	2.9%	.	5.6%
Cc1onc(-c2ccccc2Cl)c1C(=O)NCc1ccco1	.	29.6	2.3%	-12.0%	-19.2%	44.7µM*
O=C(CNC(=O)/C=C/c1ccco1)N=Nc1c(O)[nH]c2ccccc12	-5.3%	-15.6	-3.7%	1.0%	-19.2%	7.08µM*
Cc1ccc(CNC(=O)c2c(C)oc3ncnc(N4CCOCC4)c23)cc1	-13.2%	?	.	1.0%	.	0.4%
Cc1[nH]n(-c2ccccc2)c(=O)c1/C=N/NC(=O)c1cccc(F)c1	-6.1%	-98.1*	15.4%	-4.1%	?	1.5%
O=C(NCc1ccccn1)[C@H]1[C@H](CO)[C@H]2Cn3c(cccc3=O)[C@@H]1N2CC1CCCCC1	.	-0.8	.	.	.	.
CC(=O)N1CCN(Cc2nc3cc(NC(=O)c4cccc(Br)c4)ccc3n2C)CC1	?	-72.9*	-7.3%	3.0%	1.6%	-3.0%
COc1ccc(N2C(=O)CC(N(CCc3ccc(OC)c(OC)c3)C(=S)Nc3ccccc3)C2=O)cc1 (stereo not given)	-2.7%	-35.7	23.9%	-10.1%	-17.3%	-21.5%
CCOC(=O)/C=C/COc1ccccc1[N+](=O)[O-]	60.0%	-63.1*	-8.8%	7.6%	1.2%	2.0%
CSc1ccccc1OCc1cc(C(=O)NCc2cccc(C)n2)no1	13.1%	69.2	-12.1%	1.6%	3.3%	-2.2%
O=C(Nc1ccc(C(F)(F)F)cc1)C1CCCN1S(=O)(=O)c1cccc2cccnc12 (stereo not given)	-27.8%	-74.5*	-11.0%	-2.0%	-2.0%	-28.1%
Nc1nc(O)c(N=Nc2ccc(S(N)(=O)=O)cc2)c(=O)[nH]1	5.8%	-3.2	7.8%	4.7%	4.4%	6.3%
COc1cccc(NC(=O)Nc2nc(SC)ns2)c1	-5.8%	?	-0.7%	-2.4%	-28.3%	-19.3%
CC(C)(C)c1ccc(C(=O)Nc2onc3c2CCCC3)cc1	-72.8%	-74.7*	.	-4.8%	.	11.0%
Cc1c(-c2ccc(Cl)cc2)c(=O)oc2c(CN3CCN(CCO)CC3)c(O)ccc12	-16.7%	-24.7	.	-5.3%	.	-7.0%
COc1ccc(C2CC(=O)c3cnn(-c4nc(C)cc(C)n4)c3C2)cc1OC (stereo not given)	-20.2%	0.5	-8.8%	-18.0%	4.4%	7.6%
Cc1cc(C(F)(F)F)nn1-c1nc(-c2ccccc2)cc(C(F)(F)F)n1	-28.9%	-6.7	.	3.2%	.	8.4%
Cc1ccc(C)n1-c1ccc(C(=O)NCc2ccncc2)cc1	-5.6%	?	-8.9%	-0.3%	-0.6%	22.4µM*
CN1CCN(C(=O)CCn2c(=O)c3cccn3c3cccnc32)CC1	-4.6%	+	-0.6%	2.5%	8.4%	-0.4%
